Source: PubChem
uPA generation: qHTS for Inhibitors of Cell Surface uPA Generation | cell surface uPA generation assay, qHTS | Potency, µM (highest dose often 38.3 µM), hits mostly inhibitors | actives 0.31% (n = 330,000) | AID 540303, 2011; active = well fitted inhibition curve with a large enough effect; inconclusive = small, poorly fitted or top-dose-only effect; inactive = no such curve, though single readings can be large or run the other way; tested in mouse RAW 264.7 cells; also: nearly all actives have a fitted effect of over 55% in size
DT40 TDP1 no CPT: qHTS for Inhibitors of human tyrosyl-DNA phosphodiesterase 1 (TDP1): qHTS in cells in absence of CPT | Potency, µM (titrated, usually from 46.2 µM), usual class: inhibitors | AID 686978, 2013 | DT40 Tdp1-/- hTDP1 cells, no CPT, ATP luminescence, 48 h | actives 15% (n = 420,000); also: nearly all actives have a fitted effect of over 55% in size
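Readout: luminescence from CellTiter-Glo after 30 min in the dark at RT. Cells: DT40 Tdp1-/- with stable hTDP1, 400/well. Exposure: compounds alone, ≥48 hr, 37 °C.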
TDP1 block: qHTS Assay for Inhibitors of Tyrosyl-DNA Phosphodiesterase (TDP1); Tyrosyl-DNA phosphodiesterase 1 (Homo sapiens), Q9NUW8; recombinant TDP1, AlphaScreen DNA substrate cleavage; Potency, µM (highest dose often 130 µM), actives largely listed as inhibitors; actives 0.28% (n = 350,000); also: nearly all actives have a fitted effect of over 40% in size
Target sequence (Q9NUW8 whole entry, looked up): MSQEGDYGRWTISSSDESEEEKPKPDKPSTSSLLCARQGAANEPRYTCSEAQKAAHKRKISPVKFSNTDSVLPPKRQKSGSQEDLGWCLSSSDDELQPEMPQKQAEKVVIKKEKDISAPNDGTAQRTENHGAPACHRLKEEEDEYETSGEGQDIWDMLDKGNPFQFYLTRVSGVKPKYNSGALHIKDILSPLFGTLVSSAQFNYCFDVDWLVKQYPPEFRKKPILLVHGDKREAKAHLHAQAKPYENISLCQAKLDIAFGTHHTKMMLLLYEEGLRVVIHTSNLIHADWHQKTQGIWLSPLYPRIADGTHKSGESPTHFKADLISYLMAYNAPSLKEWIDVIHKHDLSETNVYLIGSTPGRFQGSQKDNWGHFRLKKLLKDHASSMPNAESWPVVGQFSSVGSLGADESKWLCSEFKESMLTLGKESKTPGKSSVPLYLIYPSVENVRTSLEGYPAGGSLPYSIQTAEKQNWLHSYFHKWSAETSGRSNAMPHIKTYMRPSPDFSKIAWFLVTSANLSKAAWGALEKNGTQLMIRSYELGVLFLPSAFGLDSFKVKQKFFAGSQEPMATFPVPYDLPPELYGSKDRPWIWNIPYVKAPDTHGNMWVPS
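Enzyme-compound mixtures sat 15 min at room temperature, followed by a 5 min reaction with 15 nM final substrate and 10 min with AlphaScreen beads. Recombinant human Tdp1 was used at 1 nM final.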
TDP1 cell CPT: qHTS for Inhibitors of human tyrosyl-DNA phosphodiesterase 1 (TDP1): qHTS in cells in presence of CPT; chicken DT40 Tdp1-/-;hTDP1 cells + 20 nM CPT, ATP luminescence, 48 h; AID 686979, 2013; actives 12% (n = 420,000); Potency, µM (doses to about 46.2 µM), hits mostly inhibitors; also: nearly all actives have a fitted effect of over 55% in size
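Chicken DT40 Tdp1-/- cells complemented with human TDP1, 400 cells/well, exposed to compounds plus 20 nM camptothecin for at least 48 h at 37 C; viability read as ATP content by CellTiter-Glo luminescence.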
miR-21 act: qHTS Assay for Modulators of miRNAs and/orActivators of miR-21; 340,000 tested, under 10 active; Potency, µM (highest dose often 38.3 µM), actives largely listed as activators; HeLa miR-21 FLuc reporter, luciferase, 48 h;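 also: miR-21 action dims this reporter so a rising signal means less miR-21 action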
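Compounds were titrated across several concentrations (up to approximately 40 uM) and incubated 48 hours with HeLa miR-21-FLuc reporter cells (miR-21 target sequence downstream of FLuc, endogenous miR-21). Readout was firefly luciferase luminescence after lytic detection reagent.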
Hits are given with their value; n = inactive; u = inconclusive; x = no result given; ! = not confirmed by another sample. A selection: hits, their analogues and other compounds. The true share with any hit is near 16%. Unless noted, calls follow the shape of the dose curve; as a rule, active = well fitted curve in the direction sought with a large enough effect; inconclusive = small, poorly fitted or top-dose-only effect, or another doubt; inactive = no such curve, though single readings can be large; an effect the other way counts as inactive or inconclusive.

SMILES	uPA generation	DT40 TDP1 no CPT	TDP1 block	TDP1 cell CPT	miR-21 act
CNc1nc(-c2ccccc2)nnc1C(F)(F)F	n	n	n	n	n
COc1cccc(CN(C)C(=O)c2cccc(S(=O)(=O)N3CCN(Cc4ccccc4)CC3)c2)c1OC	n	16µM	n	13µM	x
CCOc1ccccc1CNC(=O)c1nn(C)c2c1CS(=O)(=O)c1ccccc1-2	n	u	n	18.4µM	n
COc1cc2c(cc1OC)CN(CC(=O)Nc1cccc([N+](=O)[O-])c1)CC2	n	16µM	x	u	n
Cc1ccc(C(=O)N2CCN(S(=O)(=O)c3ccc(C)cc3)CC2)cc1	n	n	n	n	n
CCCCN(CC)CCNC(=O)c1cc2c(=O)n(C)c3ccccc3c2s1	n	23µM	x	u	n
CCOC(=O)Cc1nnc(NC(=O)C23CC4CC(CC(C4)C2)C3)s1	n	n	n	n	n
COc1ccc(S(=O)(=O)N2CCCCC2)cc1NC(=O)c1cccs1	n	n	n	n	n
CC(C)Cn1c(/C=N/Nc2nc3ccccc3[nH]2)nc2ccccc21	n	3.3µM	n	3.7µM	n
COc1ccc(-c2nc3ccc(NS(=O)(=O)c4ccc(C)cc4)cc3o2)cc1	x	10µM	n	u	n
CCN(CC(=O)Nc1ccccc1C(F)(F)F)C(=O)C1CSC2(C)CCC(=O)N12 (centres undefined)	n	n	x	n	x
COc1ccc(NC(=O)c2c(NCc3cccc(F)c3)sc3c2CCC3)c(OC)c1	x	10µM	n	13µM	n
O=[N+]([O-])c1cccc(CN2CCC(Cc3ccccc3)CC2)c1	n	n	x	23µM	n
Cc1oc2ncnc(N3CCOCC3)c2c1C(=O)NCc1ccc(Cl)cc1	x	n	n	n	n
O=C(C[n+]1cc(-c2ccc(Cl)cc2)n2c1CCC2)Nc1nc(-c2ccccc2)cs1	n	5.8µM	n	u	n
COC1=C(Nc2ccc(C)cc2)C(=O)c2ccccc2C1=O	n	16µM	n	u	n
CC(=O)c1ccc(N2CCN(S(=O)(=O)c3ccc4c(c3)CC(C)N4C(=O)C3CCC3)CC2)cc1 (centres undefined)	x	5.8µM	n	7.31µM	n
CCOCCCn1c(SCC(=O)Nc2ccc(OC)cc2OC)nc2ccccc2c1=O	x	u	n	n	n
O=C(NCCc1ccccc1)c1cc2sccc2n1Cc1ccc(F)cc1	x	n	n	n	n
c1ccc2c(-c3nc(C4CCCCC4)no3)cc(-c3ccncc3)nc2c1	x	23µM	n	u	n
CCCNCC1COc2ccccc2O1 (centres undefined)	x	n	n	n	n
O=C(COC(=O)c1ccc(C(F)(F)F)cc1)NC(=O)NC1CCCC1	n	n	n	n	x
CC1CN(S(=O)(=O)c2ccc(C(=O)Nc3nnc(-c4ccc5c(c4)CCCC5)o3)cc2)CC(C)O1 (centres undefined)	u	11.6µM	n	6.51µM	n
C=C(C)COc1ccc(-c2[nH]ncc2-c2ccc(OC)c(OC)c2)c(O)c1	n	1.6µM	n	1.5µM	n
Cc1onc(-c2ccccc2)c1C(=O)n1cccn1	n	n	n	n	n
SMILES	uPA generation	DT40 TDP1 no CPT	TDP1 block	TDP1 cell CPT	miR-21 act
O=C(c1ccco1)N(Cc1ccccc1)c1cccc([N+](=O)[O-])c1	n	n	n	n	n
CCOC(=O)CNc1nc(Cl)nc(N2CCCCC2)n1	n	n	x	n	n
O=S(=O)(Nc1cccc(-c2cn3c(n2)SCC3)c1)c1ccccc1F	n	n	n	n	n
COC(=O)c1ccc(NC(=S)NC2CCc3ccccc32)cc1 (centres undefined)	n	n	n	n	n
Cc1ccc(Nc2nc(N)c([N+](=O)[O-])c(N3CCOCC3)n2)cc1C	n	21µM	n	23µM	n
CCCCCCN1CCN(C2CN(Cc3cn(Cc4cccc(Cl)c4)nn3)S(=O)(=O)C2)CC1 (centres undefined)	x	u	x	18µM	x
CCCCC(=O)NC(c1ccc(N(C)C)cc1)c1ccc2cccnc2c1O (centres undefined)	n	0.73µM	x	1µM	n
CC(C)Cn1c(N)c(C(=O)COC(=O)[C@@H]2CCCN2C(=O)c2cccs2)c(=O)n(C)c1=O	n	u	n	u	n
CCCCCCCNC(=O)C1(CC2CC(c3cccc(Br)c3)=NO2)CCN(C(=O)OC(C)(C)C)CC1 (centres undefined)	n	14.6µM	x	u	n
Cc1cc(C)c(S(=O)(=O)N2CCCC(C(=O)NC3CCCC3)C2)c(C)c1 (centres undefined)	n	21µM	n	u	n
Cc1cccc(NC(=S)NCCc2ccc(S(N)(=O)=O)cc2)c1C	n	n	n	n	n
COc1ccc(N(C(=O)/C=C\C(=O)Nc2ccc(C)cc2)C(C(=O)NCc2ccco2)c2ccc(C)cc2)cc1 (centres undefined)	x	4.11µM	n	6.51µM	n
CCOc1ccc(S(=O)(=O)Nc2ccc(-c3ccc(OC)nn3)cc2)cc1	x	u	n	u	n
CCN1CCN(c2nc(Nc3ccccc3)nc(N)c2[N+](=O)[O-])CC1	n	n	n	n	n
Cc1ccc2occ(C(c3nnnn3C3CCCC3)N3CCN(C(=O)c4ccco4)CC3)c(=O)c2c1 (centres undefined)	n	u	n	16.4µM	n
CC12C=CC(=O)C=C1CCC1C2C(=O)C[C@@]2(C)C1CCC2(O)C(=O)CO (some centres undefined)	n	n	x	n	x
S=c1[nH]nc(COc2ccccc2)n1-c1ccc(Cl)cc1	n	23.1µM	x	n	x
O=C(/C=C/c1ccc(OC2CSC2)cc1)c1ccc(Cl)cc1	n	u	n	u	n
COc1cccc(OC)c1OCCNCC1COc2ccccc2O1 (centres undefined)	n	u	n	14.6µM!	x
CC1=CN2C(=N)/C(=C/c3ccc(Sc4ccc(C)cc4)o3)C(=O)N=C2S1	n	u	n	u	n
CS(=O)(=O)Nc1ccc(C(=O)Nc2ccc3c(c2)OCCO3)cc1	x	n	n	n	n
Cc1ccc(S(=O)(=O)NC(C)CCc2ccccc2)cc1C(N)=O (centres undefined)	n	18.4µM	n	u	n
COc1ccc(CNC(=O)C2CC(C)=C(C)CC2C(=O)O)cc1 (centres undefined)	x	9.2µM	n	9.2µM	n
Cc1occc1C(=O)Nc1ccc2c(c1)CCC2	x	n	n	u	n
CCOC(=O)C1=CCC(c2ccccc2)N(S(=O)(=O)c2ccccc2)C1 (centres undefined)	x	18µM	x	23µM	x
CC1CCc2c(cnc3ncnn23)C1 (centres undefined)	n	n	n	n	n
O=C(Nc1ccc2nc(-c3ccccn3)[nH]c2c1)C1CCCCC1	n	u	n	u	n
Cc1cc2c(=O)[nH]c(Cc3ccccc3)nc2s1	n	u	n	u	n
CCc1nc2c(OCc3ccc(OC(F)F)cc3)cccn2c1N(C)C(=O)c1ccc(OC)cc1	x	13µM	x	18µM	x
